This passage reports inhibition results from PubChem BioAssay AID449762 (Southern Research Specialized Biocontainment Screening …, 2010).

Out of some 330,000 compounds screened, about 1,900 (0.58%) were called active. Another 4% or so got no clear call; they are omitted. Rule as the data show it: inconclusive = inhibition above about 70% without an active follow-up result; inactive = below that. The list is a sample of the results. Entries with a potency or affinity are not part of this list.

The assay in a line: M. tuberculosis growth inhibition, HTS (AID 449762).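 Also: bacterial growth assessed after seven days of incubation.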 As to conditions: M. tuberculosis H37Rv growth inhibition, 7H9 media; at 25 µM; stronger effect = higher value.
In the case of `O=C(CCC(=O)Nc1ccc(F)cc1)N/N=C/c1ccc(O)cc1O`, the inhibition is -2.52% (inactive). With `CC1CCCCN1Cc1c(O)ccc2c(=O)c(-c3ccc(Cl)cc3)coc12` (stereo not given), the inhibition is 0.71% (inactive). `O=C1c2ccccc2C(=O)N1C(CO)C(O)c1ccc([N+](=O)[O-])cc1` (stereo not given): the inhibition is -1.67% (inactive).

Consider `O=C(CSC(=S)N1CCOCC1)Nc1ccc(S(=O)(=O)Nc2ncccn2)cc1`, for which the inhibition was -0.18% (inactive).

Regarding `CCCC(=O)NNc1c2ccccc2nc2ccccc12`, the inhibition is -11.4% (inactive).

For the molecule `O=C(NNc1c2ccccc2nc2ccccc12)c1ccc(O)cc1`, the inhibition was 13.8% (inactive).

Take `[O-][n+]1cccc(C(O)c2ccccc2)c1` (stereo not given): the inhibition is -13.5% (inactive). The figure for `COC(=O)c1c(C)oc(C)c1S(=O)(=O)N1CCOCC1` is -2.09% (inactive); for `C=CCNC(=O)C1CC(=O)N(c2ccc(OCC(=O)Nc3c(C)cccc3C)cc2)C1` (stereo not given) it is 1.18% (inactive). In the case of `Cc1nnc(C)n1/N=C/c1c(O)ccc2ccccc12`, the inhibition is 2.29% (inactive).

Take `Cc1nc2ccccc2c(=O)n1/N=C/c1c(O)ccc2ccccc12`: the inhibition is 9.53% (inactive).

Take `Clc1ccccc1COc1ccccc1-c1nnco1`: the inhibition was 19.4% (inactive). For `O=C(Oc1ccccc1-c1nnco1)c1ccccc1`, the inhibition was -3.01% (inactive). Consider `C/C(=N/NC(=O)c1ccc(Br)o1)C(C)C`, for which the inhibition is 3.04% (inactive). For `COCCNC(=S)N1CCc2cc(OC)c(OC)cc2C1c1cccs1` (stereo not given), the inhibition is -7.46% (inactive).

On to `NC(=S)N/N=C/c1ccccc1OCc1cccc(Cl)c1`, for which the inhibition was 2.95% (inactive). With `NC(=S)N/N=C\c1ccccc1OCc1ccccc1`, the inhibition was 49.5% (inactive). The figure for `Cc1ccc(N2C(=O)c3cccc([N+](=O)[O-])c3C2=O)cc1C` is -6.94% (inactive). In the case of `COc1ccc(-c2cc3c(=O)n(CC(=O)NCCCN4CCN(Cc5ccccc5)CC4)ncn3n2)cc1`, the inhibition was 1.94% (inactive).

On to `COc1ccc(-c2cc3c(=O)n(CC(=O)NCCCN4CCC(N5CCCCC5)CC4)ncn3n2)cc1`, for which the inhibition is 2.99% (inactive).

As for `O=C(NCCC1=CCCCC1)C1CCN(C(=O)c2ccc(Br)cc2)CC1`, the inhibition was 5.13% (inactive). As for `Cc1ccccc1OCCn1cc(C(=O)O)c2ccccc21`, the inhibition was -0.94% (inactive). For `Cc1ccnc2nc(C(=O)Nc3nc(-c4ccccn4)cs3)nn12`, the inhibition was 0.14% (inactive). The figure for `O=C(CCS(=O)(=O)c1ccc(F)cc1)Nc1nc(-c2ccncc2)cs1` is 31.5% (inactive); for `O=C(CCS(=O)(=O)c1ccccc1)Nc1nc(-c2ccc(F)cc2)cs1` it is 8.67% (inactive). For the molecule `CCc1cc(C(=O)Nc2ncccc2O)sc1C`, the inhibition is 6.5% (inactive). For `COc1cccc(-c2nc(CS(=O)(=O)CC(=O)NCCCN3CCc4ccccc4C3)c(C)o2)c1`, the inhibition was -28.4% (inactive). As for `CCCc1cc(=O)n2[nH]cnc2n1`, the inhibition is -4.95% (inactive). On to `Cc1cc(C)n(CCOc2ccc(Br)cc2)n1`, for which the inhibition is 2.96% (inactive). With `c1csc(CCNc2ncnc3sc4c(c23)CCC4)c1`, the inhibition is 1.63% (inactive). Take `COc1ccc(/C=N/Nc2ncnc3sc4c(c23)CCCC4)cc1OC`: the inhibition is -2.36% (inactive). The figure for `CC(=O)CSc1nnc2cc(C)c3ccccc3n12` is 0.13% (inactive). As to `CC(=O)N1CCN(c2ccc(NC(=O)c3cccc(OCc4ccccc4)c3)cc2)CC1`, the inhibition was 62.8% (inactive). Take `Cn1c(=O)c2c(nc(NCC(O)CO)n2CCc2ccccc2)n(C)c1=O` (stereo not given): the inhibition was 2.12% (inactive). Regarding `CN1CCN(c2ccc(NC(=O)c3cccc(S(=O)(=O)N4CCCC4)c3)cc2)CC1`, the inhibition is -4.85% (inactive).

On to `Cc1[nH]n(-c2ccccc2)c(=O)c1C(c1cccc([N+](=O)[O-])c1O)c1c(C)[nH]n(-c2ccccc2)c1=O`, for which the inhibition was -4.36% (inactive). The same measure for `COc1ccc(C(C[N+](=O)[O-])c2c(C)[nH]n(-c3ccccc3)c2=O)cc1` (stereo not given): 32.3% (inactive); for `CCN1CC(C)C(O)(c2ccccc2)CC1C` (stereo not given): -1.44% (inactive); for `CCC1C(c2ccccc2)NC(c2ccccc2)CC1(O)c1ccc(F)cc1` (stereo not given): 29.1% (inactive). Take `NC(=O)CC(NC(=O)Cc1cccc2ccccc12)c1ccc(N2CCC(Cc3ccccc3)CC2)c([N+](=O)[O-])c1` (stereo not given): the inhibition was -0.77% (inactive). As to `COc1ccc(CN(C)C(=O)c2ccc(NC(=O)CC3SC(N4CCCC4)=NC3=O)cc2)c(OC)c1` (stereo not given), the inhibition was 7.53% (inactive). The same measure for `CC1CC(C)(C)CC2(C1)NC(=O)N(CC(=O)Nc1ccc(N3CCCCC3)cc1)C2=O` (stereo not given): 5.59% (inactive). Take `CC(C)NC(=S)NN=C1c2ccccc2-c2ccccc21`: the inhibition was -0.95% (inactive).

As to `C=C(C)CNC(=S)NN=C1c2ccccc2-c2ccccc21`, the inhibition is 12.3% (inactive). In the case of `Cc1cc2c(cc(C(=O)O)n2C)s1`, the inhibition was -1.98% (inactive). Consider `CCN(CC)CCCNC(=O)c1cc2c(-c3ccc(Cl)cc3)nn(C)c2s1`, for which the inhibition was 47.1% (inactive). The figure for `CCN(CC)CCNC(=O)c1cc2c(-c3ccc(Cl)cc3)nn(C)c2s1` is 7.68% (inactive). With `Clc1ccc(-c2cc3ccccc3nc2N2CCOCC2)cc1`, the inhibition was 48.3% (inactive). The same measure for `c1ccc(-c2cc3ccccc3nc2N2CCCC2)cc1`: 4.32% (inactive); for `Cc1ccc(NC(=O)COC(=O)CCc2ccc(S(=O)(=O)N3CCOCC3)cc2)cc1F`: 2.39% (inactive); for `O=C(O)c1ccccc1C(=O)NC1CCCCNC1=O` (stereo not given): -1.29% (inactive).

Take `OC(CNc1ccccc1)Cn1ccc2ccccc21` (stereo not given): the inhibition was 12.2% (inactive). Turning to `OCCNCC(O)Cn1ccc2ccccc21` (stereo not given), the inhibition was -2.23% (inactive). For `CC(=O)c1ccc(C(=O)NC2CCCN(Cc3ccccc3F)C2)s1` (stereo not given), the inhibition was -25.9% (inactive). Take `Cc1cc(C)cc(NC(=O)CCn2cnc3cc(C)c(C)cc32)c1`: the inhibition was 62.6% (inactive). As for `COc1ccc(/C=C2\Cc3ccccc3C2=O)cc1OC`, the inhibition is 5.99% (inactive). Take `COc1ccc(C=C2C(=O)OC(C)(C)OC2=O)cc1OC`: the inhibition was 5.49% (inactive). The figure for `CNC(=O)C(=O)NCC(c1cccs1)S(=O)(=O)c1ccc(F)cc1` (stereo not given) is -2.67% (inactive). Take `Cc1ccc(C)c(N2CCN(C(=O)c3ccc(NC4=NC5CS(=O)(=O)CC5S4)cc3)CC2)c1` (stereo not given): the inhibition is -1.31% (inactive).

Regarding `N#CC(C(=O)Nc1ccc(Cl)cc1)=C1Nc2ccccc2N1`, the inhibition is 1.22% (inactive). As to `N#CC(C(=O)Nc1cccc(Cl)c1)=C1Nc2ccccc2N1`, the inhibition is 2.4% (inactive). As to `O=C(CCCN1C(=O)S/C(=C\C=C\c2ccccc2)C1=O)Nc1ccc(C(=O)O)cc1`, the inhibition was -3.27% (inactive). In the case of `O=C(COc1ccc(C(=S)N2CCOCC2)cc1Cl)Nc1ccccc1Cl`, the inhibition was 6.58% (inactive). For the molecule `O=C(NNC(=O)C1CCN(S(=O)(=O)c2ccccc2C(F)(F)F)CC1)c1ccccc1O`, the inhibition is 6.28% (inactive). The same measure for `COc1cccc(N2CCN(C(=O)CCNS(=O)(=O)c3ccc4c(c3)c(=O)n(C)c(=O)n4C)CC2)c1`: -0.56% (inactive); for `CCC(CC)c1nnc(NC(=O)c2cc([N+](=O)[O-])ccc2N2CCCCC2)s1`: 9.65% (inactive); for `COc1ccc(Nc2nc(N)nc(CN3CCc4ccccc4C3)n2)cc1`: 7.44% (inactive). Regarding `Cc1ccc(Nc2nc(N)nc(CN3CCN(C)CC3)n2)cc1`, the inhibition was -7.52% (inactive). Turning to `CCC(C)c1ccc(OCC(=O)O)cc1` (stereo not given), the inhibition is -1.06% (inactive).

On to `COC(=O)c1ccc(COC(=O)c2ccc(CO)cc2)o1`, for which the inhibition was 9.22% (inactive). With `CCOc1cc(C(N)=O)cc(Br)c1OC`, the inhibition is -2.81% (inactive).

As to `CC(C)COC(=O)NCCCOC(=O)Nc1ccccc1`, the inhibition is 2.06% (inactive). `Cc1ccc(C)c(NC(=O)CCc2c(C)nn(-c3ccc(N4CCCCC4)nn3)c2C)c1`: the inhibition was -0.31% (inactive). `COc1ccccc1CNC(=O)CSc1nc(C)cs1`: the inhibition was -6.19% (inactive). The figure for `CN(CCOc1ccc(Cl)cc1)C(=O)CN1C(=O)NC2(CCCC2)C1=O` is -10.9% (inactive). Turning to `Fc1ccc(OCCOCCN2CCNCC2)cc1`, the inhibition was -3.98% (inactive). The figure for `COc1ccc(C[C@H]2CN3C(=NC[C@H]3C)N2CCNC(=O)CCC2CCCCC2)cc1` is 2.73% (inactive); for `COc1ccc(C[C@H]2CN3C(=NC[C@@H]3C)N2CCNC(=O)CCC2CCCCC2)cc1` it is -0.84% (inactive); for `O=C1C(Cc2ccccc2)Nc2ncnc(N3CCN(c4ccccc4)CC3)c2N1Cc1ccc(Br)cc1` (stereo not given) it is 0.68% (inactive). The same measure for `COc1ccc(C2CC(=O)C3=C(C2)Nc2ccccc2N(C(C)=O)C3c2ccco2)cc1` (stereo not given): -14% (inactive). Consider `O=C(c1ccc(F)cc1)C(CN1CCOCC1)c1ccccc1` (stereo not given), for which the inhibition was 3.13% (inactive). On to `CC(CN1CCOCC1)C(=O)c1ccccc1` (stereo not given), for which the inhibition was 3.78% (inactive). The same measure for `COc1ccc(C(NC(=O)c2cccc(F)c2)c2ccccc2)cc1` (stereo not given): -16.4% (inactive).

Consider `C=CCn1cnc2c(nnn2-c2cc(C)cc(C)c2)c1=O`, for which the inhibition is 7.46% (inactive).

As to `Cc1ccc(C(=O)NN(CCC(=O)NC(C)(C)C)C2=NS(=O)(=O)c3ccccc32)cc1`, the inhibition was 3.72% (inactive). With `O=C(O)c1ccc(Cl)c(S(=O)(=O)N(Cc2ccccc2)c2ccccc2)c1`, the inhibition was -3.72% (inactive). Take `CC1(C)CC(NC(=O)c2cccc(S(=O)(=O)N(Cc3ccccc3)c3ccccc3)c2)CC(C)(C)N1`: the inhibition is -5.74% (inactive). On to `Cc1nn(CCCC(=O)N2CCN(c3ccc(F)cc3)CC2)c(C)c1[N+](=O)[O-]`, for which the inhibition is 2.18% (inactive). The same measure for `Cc1cc[n+](CC[n+]2ccc(C)cc2)cc1`: -0.82% (inactive); for `CCC(C)(C)c1ccc(OCC(=O)N(C)C)c(C(C)(C)CC)c1`: -12.9% (inactive).

On to `CCc1ccc(C(=O)Nc2ccc3nc(C)ccc3c2)cc1`, for which the inhibition is 0.01% (inactive). As for `CCc1nc2ccccc2c(C(=O)Nc2cccc(C)c2)c1C`, the inhibition is 7.7% (inactive). On to `CCc1nc2ccccc2c(C(=O)Nc2ccc(C)cc2)c1C`, for which the inhibition is 4.44% (inactive).

On to `CCOC(=O)C1CCCN(CC(O)COc2cccc(C)c2)C1` (stereo not given), for which the inhibition was -3.72% (inactive).

`COc1ccccc1C(=O)N/C(=C\c1ccccc1)C(=O)NC(Cc1ccccc1)C(=O)O` (stereo not given): the inhibition was -6.9% (inactive).

The term inhibition denotes the change of the read-out against control, counted positive when it falls.
